Several values for one entry are separate records, joined by “and”; a condition that tells them apart may be missing. Equal entries are not always repeated. About 2,000 (36%) of roughly 5,500 compounds were called active. Inconclusive results (about 18%) are left out. No stated cut-off is given here; in the data, active means normalized growth mostly below about 0.91 (no sharp cut-off); inconclusive means no clear call, values can overlap the other calls; inactive means mostly above about 0.92. This is one part of the list.
Assay: chemical genetic growth profiling, strain panel (AID 1159580);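 further: tested at 20 µM; growth read once vehicle control cultures reached saturation at 30 °C; 1 = growth at the plate median or of vehicle wells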
Conditions: S. cerevisiae deletion strains, growth OD

Measured: normalized growth

Cc1oncc1C(=O)Nc1ccc(C(F)(F)F)cc1
inactive: locus YAL013W, strain DEP1, stronger effect = lower value 1.03 and 0.94 | locus YAL021C, strain ccr4, stronger effect = lower value 1.05 | locus YAL026C, strain drs2, stronger effect = lower value 0.97 | locus YAL030W, strain snc1, stronger effect = lower value 0.979 | locus YAL040C, strain CLN3, stronger effect = lower value 0.918 | locus YBL061C, strain skt5, stronger effect = lower value 1.01 | locus YBR021W, strain FUR4, stronger effect = lower value 1.02 | locus YBR023C, strain chs3, stronger effect = lower value 0.979 | locus YBR171W, strain sec66, stronger effect = lower value 1.02 | locus YBR229C, strain ROT2, stronger effect = lower value 1.01 | locus YBR279W, strain paf1, stronger effect = lower value 1 | locus YCL011C, strain gbp2, stronger effect = lower value 0.919 | locus YCL016C, strain dcc1, stronger effect = lower value 0.981 | locus YCL029C, strain bik1, stronger effect = lower value 0.996 | locus YCL061C, strain MRC1 (second series), stronger effect = lower value 0.983 | locus YCL061C, strain MRC1, stronger effect = lower value 0.95 | locus YCL069W, strain vba3, stronger effect = lower value 0.982 | locus YCR088W, strain abp1, stronger effect = lower value 0.978 | locus YDL005C, strain med2, stronger effect = lower value 1.02 | locus YDL035C, strain GPR1, stronger effect = lower value 1.04 | locus YDL040C, strain nat1, stronger effect = lower value 0.99 | locus YDL074C, strain BRE1, stronger effect = lower value 1.01 | locus YDL101C, strain DUN1, stronger effect = lower value 1.02 | locus YDL134C, strain PPH21, stronger effect = lower value 1.04 | locus YDL185W, strain tfp1, stronger effect = lower value 0.993 | locus YDL192W, strain arf1, stronger effect = lower value 0.989 | locus YDR001C, strain nth1, stronger effect = lower value 0.986 | locus YDR069C, strain doa4, stronger effect = lower value 0.977 | locus YDR101C, strain arx1, stronger effect = lower value 0.991 | locus YDR137W, strain rgp1, stronger effect = lower value 1.03 | locus YDR150W, strain NUM1, stronger effect = lower value 1.01 | locus YDR162C, strain NBP2, stronger effect = lower value 1.03 | locus YDR195W, strain ref2 1.07 | locus YDR318W, strain mcm21, stronger effect = lower value 0.993 | locus YDR334W, strain swr1, stronger effect = lower value 0.991 | locus YDR335W, strain msn5, stronger effect = lower value 0.994 | locus YDR363W, strain ESC2, stronger effect = lower value 0.966 | locus YDR388W, stronger effect = lower value 1 | locus YDR392W, strain spt3, stronger effect = lower value 0.761 | locus YDR502C, strain sam2, stronger effect = lower value 0.996 | locus YEL003W, strain gim4, stronger effect = lower value 0.971 | locus YEL037C, strain rad23, stronger effect = lower value 1.01 | locus YEL061C, strain CIN8 (second series), stronger effect = lower value 0.998 | locus YEL061C, strain CIN8, stronger effect = lower value 1.01 | locus YER002W, strain NOP16, stronger effect = lower value 1.01 | locus YER015W, strain faa2, stronger effect = lower value 0.998 | locus YER016W, strain bim1, stronger effect = lower value 1.02 | locus YER110C, stronger effect = lower value 0.99 | locus YER111C, strain swi4, stronger effect = lower value 1.02 | locus YER155C, strain BEM2, stronger effect = lower value 1.03 | locus YER167W, strain BCK2, stronger effect = lower value 1.02 | locus YFR010W, strain ubp6, stronger effect = lower value 1.01 | locus YGL078C, strain dbp3, stronger effect = lower value 0.991 | locus YGL086W, strain mad1, stronger effect = lower value 0.989 | locus YGL167C, strain pmr1, stronger effect = lower value 1.01 | locus YGL173C, strain kem1, stronger effect = lower value 0.976 | locus YGL227W, strain vid30, stronger effect = lower value 0.97 | locus YGL248W, strain PDE1, stronger effect = lower value 1.02 | locus YGL253W, strain hxk2, stronger effect = lower value 0.997 | locus YGR078C, strain PAC10, stronger effect = lower value 1.02 | locus YGR135W, strain pre9, stronger effect = lower value 1 | locus YGR252W, strain gcn5, stronger effect = lower value 0.988 | locus YHR013C, strain ard1, stronger effect = lower value 1.13 | locus YHR027C, strain rpn1, stronger effect = lower value 0.992 | locus YHR030C, strain SLT2, stronger effect = lower value 1.02 | locus YHR079C, strain IRE1 (second series), stronger effect = lower value 0.98 | locus YHR094C, strain hxt1, stronger effect = lower value 0.99 | locus YHR129C, strain ARP1, stronger effect = lower value 1.01 | locus YHR142W, strain chs7, stronger effect = lower value 0.928 | locus YHR200W, strain rpn10, stronger effect = lower value 0.991 | locus YIL066C, strain RNR3, stronger effect = lower value 1.04 | locus YIL073C, strain SPO22, stronger effect = lower value 1 | locus YIL125W, strain kgd1, stronger effect = lower value 0.99 | locus YIR030C, strain dcg1, stronger effect = lower value 0.985 | locus YJL092W, strain hpr5, stronger effect = lower value 0.983 | locus YJL095W, strain BCK1 (second series), stronger effect = lower value 0.947 | locus YJL095W, strain BCK1, stronger effect = lower value 0.999 | locus YJL115W, strain asf1, stronger effect = lower value 1.01 | locus YJL134W, strain LCB3, stronger effect = lower value 1.02 | locus YJL154C, strain vps35, stronger effect = lower value 0.994 | locus YJL164C, strain tpk1, stronger effect = lower value 0.952 | locus YJL166W, strain qcr8, stronger effect = lower value 0.932 | locus YJL168C, strain set2, stronger effect = lower value 0.993 | locus YJL187C, strain SWE1 (second series), stronger effect = lower value 1.01 | locus YJR043C, strain POL32, stronger effect = lower value 1.05 | locus YKL009W, strain mrt4, stronger effect = lower value 0.997 | locus YKL068W, stronger effect = lower value 0.998 | locus YKL085W, strain MDH1 (second series), stronger effect = lower value 0.999 | locus YKL085W, strain MDH1, stronger effect = lower value 0.999 | locus YKL160W, strain elf1, stronger effect = lower value 0.96 | locus YKR001C, strain vps1, stronger effect = lower value 0.997 | locus YKR026C, strain gcn3, stronger effect = lower value 0.98 | locus YKR091W, strain srl3, stronger effect = lower value 0.995 | locus YLL001W, strain dnm1, stronger effect = lower value 0.954 | locus YLL026W, stronger effect = lower value 0.966 | locus YLL041C, strain sdh2, stronger effect = lower value 0.958 | locus YLR039C, strain RIC1, stronger effect = lower value 0.984 | locus YLR058C, strain SHM2, stronger effect = lower value 1.02 | locus YLR102C, strain apc9, stronger effect = lower value 0.983 | locus YLR221C, strain rsa3, stronger effect = lower value 0.962 | locus YLR258W, strain gsy2, stronger effect = lower value 0.947 | locus YLR262C, strain YPT6 (second series), stronger effect = lower value 1.03 | locus YLR262C, strain YPT6, stronger effect = lower value 1.01 | locus YLR268W, strain sec22, stronger effect = lower value 0.992 | locus YLR320W, strain mms22, stronger effect = lower value 0.889 | locus YLR330W, strain CHS5, stronger effect = lower value 1.02 | locus YLR342W, strain FKS1 (second series), stronger effect = lower value 1.04 | locus YLR342W, strain FKS1, stronger effect = lower value 0.952 | locus YLR357W, strain rsc2, stronger effect = lower value 0.947 | locus YLR370C, strain arc18, stronger effect = lower value 1.01 | locus YLR371W, strain rom2, stronger effect = lower value 0.982 | locus YLR384C, strain iki3, stronger effect = lower value 1 | locus YLR418C, strain cdc73, stronger effect = lower value 0.981 | locus YML016C, strain PPZ1, stronger effect = lower value 1.03 | locus YML032C, strain rad52, stronger effect = lower value 0.989 | locus YML120C, strain ndi1, stronger effect = lower value 0.979 | locus YML124C, strain tub3, stronger effect = lower value 0.988 | locus YMR058W, strain fet3, stronger effect = lower value 0.937 | locus YMR078C, strain ctf18, stronger effect = lower value 1 | locus YMR125W, strain sto1, stronger effect = lower value 0.984 | locus YMR129W, stronger effect = lower value 0.978 | locus YMR223W, strain ubp8, stronger effect = lower value 0.998 | locus YMR231W, strain pep5, stronger effect = lower value 1.01 | locus YMR263W, strain SAP30, stronger effect = lower value 1.02 | locus YMR307W, strain GAS1, stronger effect = lower value 1.16 and 0.976 | locus YNL067W, strain RPL9B, stronger effect = lower value 1 | locus YNL128W, strain TEP1, stronger effect = lower value 1.02 and 0.958 | locus YNL175C, strain NOP13, stronger effect = lower value 0.934 | locus YNL197C, strain WHI3, stronger effect = lower value 0.946 | locus YNL209W, strain ssb2, stronger effect = lower value 0.99 | locus YNL224C, strain SQS1, stronger effect = lower value 0.94 | locus YNL233W, strain BNI4, stronger effect = lower value 1 | locus YNL248C, strain rpa49, stronger effect = lower value 0.99 | locus YNL250W, strain rad50, stronger effect = lower value 0.98 | locus YNL271C, strain bni1, stronger effect = lower value 0.993 | locus YNL298W, strain CLA4, stronger effect = lower value 1.01 | locus YNL307C, strain MCK1, stronger effect = lower value 0.991 | locus YNL322C, strain KRE1 (second series), stronger effect = lower value 0.973 | locus YNR049C, strain mso1, stronger effect = lower value 0.992 | locus YNR052C, strain pop2, stronger effect = lower value 0.979 | locus YOL006C, strain TOP1, stronger effect = lower value 0.986 | locus YOL012C, strain htz1 1.17 | locus YOL147C, strain pex11, stronger effect = lower value 0.993 | locus YOR001W, strain rrp6, stronger effect = lower value 0.997 | locus YOR061W, strain CKA2, stronger effect = lower value 1.03 | locus YOR069W, strain VPS5, stronger effect = lower value 1.02 | locus YOR070C, strain gyp1, stronger effect = lower value 0.988 | locus YOR080W, strain dia2, stronger effect = lower value 1.01 | locus YOR083W, strain WHI5 (second series), stronger effect = lower value 0.891 | locus YOR083W, strain WHI5, stronger effect = lower value 0.952 | locus YOR106W, strain vam3, stronger effect = lower value 0.955 | locus YOR136W, strain idh2, stronger effect = lower value 0.982 | locus YOR144C, strain elg1, stronger effect = lower value 0.988 | locus YOR184W, strain ser1, stronger effect = lower value 1 | locus YOR265W, strain rbl2, stronger effect = lower value 0.979 | locus YOR270C, strain vph1, stronger effect = lower value 0.964 | locus YOR290C, strain snf2, stronger effect = lower value 0.957 | locus YOR316C, strain cot1, stronger effect = lower value 1 | locus YPL051W, strain arl3, stronger effect = lower value 0.987 | locus YPL055C, strain LGE1, stronger effect = lower value 1.02 | locus YPL078C, strain atp4, stronger effect = lower value 0.935 | locus YPL106C, strain sse1, stronger effect = lower value 0.972 | locus YPL240C, strain hsp82, stronger effect = lower value 0.992 | locus YPL241C, strain CIN2, stronger effect = lower value 1.01 and 0.971 | locus YPR119W, strain clb2, stronger effect = lower value 0.989 | locus YPR141C, strain kar3, stronger effect = lower value 0.991 | locus YPR163C, strain tif3, stronger effect = lower value 0.991 | locus YPR167C, strain met16, stronger effect = lower value 0.995 | strain wtn01, stronger effect = lower value 0.992
active: locus YBR009C, strain hhf1, stronger effect = lower value 0.901 | locus YBR231C, strain swc5, stronger effect = lower value 0.88 | locus YDR159W, strain sac3, stronger effect = lower value 0.754 | locus YDR297W, strain sur2, stronger effect = lower value 0.91 | locus YER155C, strain BEM2 (second series), stronger effect = lower value 0.733 | locus YGL240W, strain doc1, stronger effect = lower value 0.785 | locus YJL129C, strain trk1, stronger effect = lower value 0.869 | locus YLR027C, strain aat2, stronger effect = lower value 0.919 | locus YMR205C, strain PFK2, stronger effect = lower value 0.794 | locus YNL071W, strain lat1, stronger effect = lower value 0.858
